From PubChem BioAssay (EPA / NIEHS)
Records with an inconclusive call do not appear. Active and inactive are the calls of the source. Rule for the calls: active = hit-call score of the fitted dose curve at least 0.9, where 1 is the maximum; inconclusive = response in the unintended direction; inactive = score below 0.9.

These compounds were tested against Nuclear receptor subfamily 1 group I member 2 (Homo sapiens) (UniProt O75469) (assay: ATG_PXR_TRANS: Attagene TRANS-FACTORIAL HepG2 Assay for human Pregnane X Receptor (PXR) (AID 2283008)).
Chain of Nuclear receptor subfamily 1 group I member 2 (Homo sapiens) (O75469 whole entry, looked up): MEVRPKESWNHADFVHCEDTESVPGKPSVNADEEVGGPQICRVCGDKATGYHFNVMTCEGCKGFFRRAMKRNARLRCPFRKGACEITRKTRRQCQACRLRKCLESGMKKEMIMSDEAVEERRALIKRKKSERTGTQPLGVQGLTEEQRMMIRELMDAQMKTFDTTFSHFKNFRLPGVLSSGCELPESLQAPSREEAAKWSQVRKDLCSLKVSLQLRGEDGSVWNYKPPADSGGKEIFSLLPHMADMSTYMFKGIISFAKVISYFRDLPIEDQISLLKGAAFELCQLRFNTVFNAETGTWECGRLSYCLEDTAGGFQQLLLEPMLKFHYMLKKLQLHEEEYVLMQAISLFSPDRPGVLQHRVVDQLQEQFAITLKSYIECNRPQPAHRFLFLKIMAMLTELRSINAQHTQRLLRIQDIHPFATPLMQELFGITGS
Experimental: ATG_TRANS is a cell-based, multiplexed-readout assay that uses HepG2, a human liver cell line, with measurements taken at 24 hours after chemical dosing in a 24-well plate.ATG_PXR_TRANS is one of 30 assay component(s) measured or calculated from the ATG_TRANS assay. It is designed to make measurements of mRNA induction, a form of inducible reporter, as detected with fluorescence intensity signals by Reverse transcription polymerase chain reaction (RT-PCR) and Capillary electrophoresis technology.Data from the assay component ATG_PXR_TRANS was analyzed into 1 assay endpoint. This assay endpoint, ATG_PXR_TRANS, was analyzed in the positive analysis fitting direction relative to DMSO as the negative control and baseline of activity. Using a type of inducible reporter, measures of mRNA for gain-of-signal activity can be used to understand the reporter gene at the transcription factor-level as they relate to the gene NR1I2. Furthermore, this assay endpoint can be referred to as a primary readout, because this assay has produced multiple assay endpoints where this one serves a reporter gene function. To generalize the intended target to other relatable targets, this assay endpoint is annotated to the nuclear receptor intended target family, where the subfamily is non-steroidal.
Human liver HepG2 cells are transiently transfected with multiple reporter transcription units (MRTUs) in 6-well plates using FuGene 6 reagent (Roche; 3 ml FuGene/1 mg DNA). The MRTU constructs are regulated by a cis-regulating element (promoter). […] A major difference between the CIS and TRANS system is that in CIS activities of endogenous TFs are measured, whereas the TRANS assay evaluates changes in activities of exogenous, chimeric NR-Gal4 proteins. […] At the end of 24 hour incubation, total RNA was isolated using TriZol reagent (Invitrogen). The isolated RNA is then reverse-transcribed using oligo(dT) primer and Mo-MLV reverse transcriptase (Invitrogen) with DNAse I (Ambion) treatment for 30 min. The one-tenth of the produced cDNA was amplified by PCR using Taq DNA polymerase (Invitrogen) and two reporter sequence-specific primers. The PCR products were fluorescently labeled by primer extension with 6-arboxyfluorescein (6-FAM) 5'-labeled reporter sequence-specific primer (2 min at 95 C, 20 s at 68 C and 10 min at 72 C) and these products were digested with 5U of HpaI (New England Biolabs) for 2h at 37 C. The fragments were purified using Qiaquick PCR columns (Qiagen), analyzed on an ABI 3130xL genetic analyzer (Applied Biosystems) with peak positions identified by using a set of X-rhodamine (ROX)-labeled MapMarker1000 molecular weight standards (BioVentures). The raw capillary electrophoresis data was processed using Attagraph software (Attagene).
CC1=CC=C(C(C)C)CC1 was tested, and the outcome was “inactive”. With Nc1ccc(C(=O)OCCCOC(=O)c2ccc(N)cc2)cc1 the AC50 was 19.6 µM (active). In the case of N#Cc1ccc(C2CCCc3cncn32)cc1 (stereo not given), the outcome is reported as “inactive”. With O=C(O)C(F)(F)C(F)(F)C(F)(F)C(F)(F)C(=O)O the outcome was “inactive”. For CC1CCC(C(C)(C)S)C(=O)C1 (stereo not given), the AC50 was 1.89 µM (active). With CCNc1nc(NC(C)(C)C)nc(OC)n1 the AC50 was 3.89 µM (active). For C=CCCCCCCCCO, the outcome was “inactive”. For CC(Cl)COP(=O)(OCC(C)Cl)OCC(C)Cl (stereo not given), the AC50 was 1.37 µM (active). In the case of CCCC1CCCC(=O)O1 (stereo not given), the outcome is reported as “inactive”. O=C(Cl)c1c(Cl)c(Cl)c(C(=O)Cl)c(Cl)c1Cl was tested, and the outcome was “inactive”. In the case of c1ccc2cnccc2c1, the outcome is reported as “inactive”. In the case of C=CC(=O)OCCCCCCOC(=O)C=C, the AC50 is reported as 26.5 µM (active). For CCCCCCCCCC[N+](C)(CCCCCCCCCC)CCC[Si](OC)(OC)OC, the outcome was “inactive”. With CCCC/C=C/C=C\C=O the AC50 was 1.57 µM (active). In the case of CCCCC1CCC(=O)O1 (stereo not given), the AC50 is reported as 41.4 µM (active). OCCCc1ccccc1 was tested, and the outcome was “inactive”. For CC(C)c1ccc(O)c(C(C)C)c1, the AC50 was 6.58 µM (active). O=C(O)CC(C(=O)O)S(=O)(=O)O (stereo not given) was tested, and the outcome was “inactive”. In the case of CC(C)CC(=O)OCc1ccccc1, the outcome is reported as “inactive”. With Cc1cc(C)c(C=O)c(C)c1 the AC50 was 7.01 µM (active). In the case of Cc1c(O)cccc1O, the outcome is reported as “inactive”. For C=CC(C)(O)CC/C=C(\C)CC (stereo not given), the AC50 was 6.12 µM (active). For CC(c1cc(C(C)(C)C)cc(C(C)(C)C)c1O)c1cc(C(C)(C)C)cc(C(C)(C)C)c1O, the AC50 was 0.0816 µM (active). CC1=CC(C)C(C=O)CC1 (stereo not given) was tested, and the AC50 was 27.8 µM (active). For O=C(Cl)c1ccc(C(=O)Cl)cc1, the outcome was “inactive”. For CCCCC/C=C\C/C=C\CCCCCCCC(=O)O, the outcome was “inactive”. For Nc1cccc(N)n1, the outcome was “inactive”. With CCN1CCCC1=O the outcome was “inactive”. In the case of CC1C(C)(C)C2=C(C(=O)CCC2)C1(C)C (stereo not given), the AC50 is reported as 7.68 µM (active). CC(C)C(=O)OCCc1ccccc1 was tested, and the outcome was “inactive”. CC=CC(=O)OCC(C)C was tested, and the outcome was “inactive”. For N=C1C=CC(=C(c2ccc(N)cc2)c2ccc(N)cc2)C=C1, the outcome was “inactive”. In the case of CC(C)c1cccc(C(C)C)c1N, the outcome is reported as “inactive”. C=CC(C)(CCC=C(C)C)OC(=O)C=Cc1ccccc1 (stereo not given) was tested, and the AC50 was 2.75 µM (active). For CCCC=C(C=O)CC, the outcome was “inactive”. For CCCCCCOC(=O)CCCCC(=O)OCCCCCC, the outcome was “inactive”. COc1cc(C)ccc1O was tested, and the outcome was “inactive”. With CCCCCCO the outcome was “inactive”. With C1CNCCN1 the outcome was “inactive”. With CC=C(C)C=CC=C(C)C the AC50 was 6.05 µM (active).
